hcDAF12 agonist: activates DAF-12 receptor from parasite H. contortus; AID 652067; activation, % at 6.8 µM; HEK293 hcDAF-12 lit1-tk-luc reporter, luminescence; 0% DMSO, 100% Δ7-dafachronic acid; 370,000 tested, 1.4% active;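 active = activation above the mean of all tested compounds plus 3 SD, cut at about 5.5% in these data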;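 note: 100% = response to 3 µM Δ7-dafachronic acid high control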
Rev-erbA mod: modulators of human Rev-erb alpha DNA binding; P20393; Rev-erbα–FITC-DNA binding, fluorescence polarization, 90 min; activity, % at 10 µM; 370,000 tested, 0.79% active; AID 1259318;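 active = activity above about 14%, limit read from the data; passing the limit was not always enough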;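 note: 0% = DMSO wells with 35 nM protein and 100% = DMSO wells with 750 nM protein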
ssDAF-12 act: activates DAF-12 receptor from parasite S. stercoralis; HEK293 ssDAF-12/GRIP1 lit1-tk-luc reporter, luminescence; % of 3 µM dafachronic acid response; activation, % at 6.8 µM; 370,000 tested, 1% active; AID 652126;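 active = activation above the mean over all tested compounds plus 3 SD, cut at about 0.9% in these data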;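 note: 0% = DMSO-only wells and 100% = 3 µM delta7-dafachronic acid wells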
DAX1 inh-1: inhibitors of human orphan nuclear receptor DAX1 (NR0B1). P51843. HEK293 Gal4-DAX1 luciferase reporter, luminescence. inhibition, % at 6.75 µM. 340,000 tested, 0.99% active;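 active = inhibition above the mean over all tested compounds plus 3 SD, cut at about 4.2% in these data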;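 note: 0% = DAX1-transfected cells with DMSO and 100% = empty-vector control cells with DMSO; inhibition shows as a rise in luminescence from relieved DAX1 repression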
Target sequence (P51843 207-470 limits assumed): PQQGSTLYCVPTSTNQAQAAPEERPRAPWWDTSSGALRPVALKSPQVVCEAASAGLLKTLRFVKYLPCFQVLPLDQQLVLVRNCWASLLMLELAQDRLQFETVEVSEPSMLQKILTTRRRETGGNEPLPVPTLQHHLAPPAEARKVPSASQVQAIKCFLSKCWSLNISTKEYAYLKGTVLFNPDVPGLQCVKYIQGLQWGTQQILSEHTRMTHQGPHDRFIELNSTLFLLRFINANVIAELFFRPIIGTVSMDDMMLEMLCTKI
DAX1 inh-2: DAX1 (NR0B1) inhibition, primary screen; HEK293T StAR-luciferase reporter, SF-1/DAX-1 repression relief; inhibition, % at 6.8 µM; 370,000 tested, 1.1% active; AID 652010;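 active = inhibition above the mean over all tested compounds plus 3 SD, cut at about 3.6% in these data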;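 note: 0% = DAX-1 cells with DMSO and 100% = cells lacking DAX-1 with DMSO; higher inhibition means more luminescence from relief of DAX-1 repression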
hgDAF-12 ag: hgDAF-12 agonism, primary luciferase screen; HEK293 GAL4-hgDAF12 UAS-luciferase reporter, agonist luminescence; normalized to butyrate control; 370,000 tested, 1.8% active; activation, % at 6.8 µM; AID 687014;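 active = activation above a cutoff set at the mean of all screened compounds plus 3 SD, cut at about 10% in these data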;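 note: 0% = DMSO wells and 100% = sodium butyrate wells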
Numbers without * were called inactive; x = no result given. An excerpt weighted towards active compounds, which were near 4.8% of everything screened.

SMILES	hcDAF12 agonist	Rev-erbA mod	ssDAF-12 act	DAX1 inh-1	DAX1 inh-2	hgDAF-12 ag
C#CCN1C(C(=O)OC)CN(CCCCCC)CCS1(=O)=O (stereo not given)	0.0	-3.1	-0.3	x	-1.0	-0.8
Cn1cc(/C=N/NC(N)=S)c2ccccc21	1.7	-1.7	-1.9	-0.9	-0.8	-0.8
Cc1ccc2nc(-c3ccccc3)c(CN3CCOCC3)n2c1	-0.7	0.6	-1.4	1.6	0.5	11.2*
Cc1ccc2cc(/C=C(\C#N)C(N)=O)c(N3CCCCC3)nc2c1	-1.1	4.1	-1.4	0.4	-0.1	-2.3
CCC(C)[C@H](NC(=O)OC(C)(C)C)C(=O)N[C@@H](Cc1ccccc1)C(=O)OC (stereo not given in full)	-0.9	-1.2	-0.6	x	-0.3	-4.3
O=C(CC1=NCCNC(c2ccccc2)C1)c1ccccc1O (stereo not given)	5.8*	2.0	-0.1	-0.2	1.5	6.6
CCc1nccn1CCC(=O)N1CCc2c([nH]c3ccccc23)C1CC(C)C (stereo not given)	5.6*	4.8	0.1	0.8	-0.2	1.8
Brc1ccc2nc(-c3ccc(CN4CCC5(CC4)CNc4ccccc45)cc3)c(-c3ccccc3)nc2c1	1.1	8.8	0.1	x	-0.1	3.8
CCCNc1ncnc2nc[nH]c12	2.1	-0.3	-0.8	-0.6	1.1	0.5
Cc1ccc(-c2nc3ccc(C)cn3c2Cc2cccc(Cl)c2)cc1	1.2	3.0	-1.0	x	3.8*	8.7
O=C(Nn1cnnc1)c1ccncc1	0.1	-4.7	-1.0	1.4	-0.1	2.6
CCN1C(=S)SC(=O)C1=C1C=C(C)N(CCO)C(C)=C1	1.7	3.6	-0.1	4.0	3.8*	11.5*
O=C1CC[C@@H]2CC3(C[C@@H]4CCN1[C@H]24)Nc1ccccc1NC3=NC1CCCCC1 (stereo not given in full)	-1.3	-0.3	-1.0	5.2*	-0.1	1.5
NC(=O)c1cc2ccncc2c2ccccc12	-3.0	-3.2	-2.0	-0.1	-0.5	11.3*
COC(=O)[C@]12C[C@H](CC(=O)NCc3ccc(C)o3)C(=O)N(Cc3cccc4ccccc34)C1=C[C@H](COCc1ccccc1)O[C@@H]2C	-3.4	5.8	-1.4	x	-0.1	1.3
COC(=O)C1=C(C)N(C)C(=NCc2cc(OC)c(OC)c(OC)c2)NC1c1cccc(C(F)(F)F)c1 (stereo not given)	-0.3	-1.5	-0.7	x	1.2	0.6
O=C(c1nc2ncccn2n1)N1CCN(c2ccccc2)CC1	-0.7	10.3	-1.1	0.4	3.7*	-1.2
Cc1cc(C)nc(N/N=C/c2ccc(Cl)cc2)n1	0.2	-2.6	-1.0	5.0*	0.0	2.1
CCNC(=S)N1CCC(n2cnc3ccccc32)CC1	0.8	0.3	-1.5	4.6*	-0.2	-2.6
CO/N=C(/C(=O)N[C@H]1C(=O)N2C(C(=O)OC(C)OC(C)=O)=C(COC(N)=O)CSC12)c1ccco1 (stereo not given in full)	x	-5.1	x	x	x	x
CCCc1nc2ccc(Cl)cn2c1Cc1ccsc1	0.9	-1.8	1.0*	x	0.3	-0.7
O=C1c2ccccc2C(=O)C12OC2c1ccc(Cl)cc1Cl (stereo not given)	4.6	9.0	1.5*	1.3	-0.4	-0.6
C=CCN1[C@@H](CC(C)C)COc2cccc(F)c2S1(=O)=O	-1.5	-0.4	-1.8	x	0.4	0.6
CCSc1ccc(/C(N)=N/OC(=O)c2cccs2)cn1	2.2	-4.7	-0.5	1.6	3.9*	6.4
COc1ccc(CC(=O)Nc2ccc(/C(C)=N\NC(=O)c3ccc(Br)o3)cc2)cc1	6.2*	-2.6	0.0	1.4	2.9	12.2*
COC(=O)CC#C[C@H](C)[C@@H](NS(C)(=O)=O)C(C)(C)COCc1ccccc1	0.3	5.8	-0.5	x	-0.8	3.3
CC1(C)Cc2c(c(N3CCOCC3)nc3sc(C(=O)Nc4ccccc4)c(N)c23)CO1	6.2*	-2.2	-0.6	3.3	0.9	11.6*
Cc1ccc(S(=O)(=O)N2CC3(COC(C)(C)OC3)C[C@H]2CON2C(C)(C)CCCC2(C)C)cc1	-2.9	-1.1	-2.0	x	x	-0.8
COC(=O)[C@]12C[C@H](CC(=O)NCCCCc3ccccc3)C(=O)N(CCC3=CCCCC3)C1=C[C@H](C1CCCC1)O[C@@H]2C	-1.3	-4.9	-1.6	x	-1.0	2.1

Screening data: PubChem, several laboratories
